The record followed here is PubChem BioAssay (Tox21).

Structures are written as SMILES. Records with an inconclusive call do not appear. A call without a number means that no potency is given here. Activity calls are given as the source filed them. Calls follow the shape of the dose curve; as a rule, active = well fitted curve in the direction sought with a large enough effect in the repeat runs; inconclusive = weak or mixed curves; inactive = no such curve, though single readings can be large; an effect the other way counts as inactive or inconclusive.

The first experiment can be described thus: qHTS assay to identify small molecule antagonists of the estrogen related receptor (ERR) signaling pathway - cell viability counter screen (AID 1224818). The following applies: ERR reporter cell line viability counter screen; series mostly up to 46.1 µM. The gist of the method: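 Viability of ERR cells, CellTiter-Fluor fluorescence; 17.5 h compound exposure at 37 C, DMSO vehicle; 30 min reagent incubation at 37 C/5% CO2.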
For orientation: qHTS replaces the single test concentration by a dilution series.
For `O=C1NC(=O)/C(=C/c2ccc3nccnc3c2)S1`, the Potency entry is “inactive”.

Turning to `[Li+]`, the Potency result was “inactive”.

For the compound `O=C(O)C1CCCNC1` (centres undefined), the Potency result was “inactive”.

As for `COC(=O)C(N)Cc1ccc(Cl)cc1` (centres undefined), the Potency result is “inactive”.

For the compound `CC[C@H]1OC(=O)[C@H](C)[C@@H](O[C@H]2C[C@@](C)(OC)[C@@H](O)[C@H](C)O2)[C@H](C)[C@@H](O[C@@H]2O[C@H](C)C[C@H](NC)[C@H]2O)[C@](C)(O)C[C@@H](C)CN(C)[C@H](C)[C@@H](O)[C@]1(C)O`, the Potency result was “inactive”.

Turning to `Cn1cnc2c(NCc3ccccc3)nc(NCCO)nc21`, the Potency result is “inactive”.

As for `N[C@H](CCCP(=O)(O)O)C(=O)O`, the Potency result is “inactive”.

As to `CN(CCCOc1ccc(Cc2ccccc2)cc1)CCC(=O)O`, the Potency result is “inactive”.

As for `O=Nc1ccc2oc(=O)ccc2c1`, the Potency result was “inactive”.

Regarding `CC(=O)O[C@H]1Cc2ccccc2N(C(N)=O)c2ccccc21`, the Potency result is “inactive”.

Regarding `CC1CNCCN1S(=O)(=O)c1cccc2cnccc12` (centres undefined), the Potency result was “inactive”.

Regarding `NC(N)=NC(N)=Nc1ccccc1`, the Potency result was “inactive”.

In the case of `CN1[C@@H](CC(=O)c2ccccc2)CCC[C@H]1C[C@H](O)c1ccccc1`, the Potency entry is “inactive”.

For the compound `COc1ccc(NC(=O)/C=C/c2ccc(Cl)cc2)cc1`, the Potency result is “inactive”.

For `CC[C@H](NC(=O)c1c(C)c(-c2ccccc2)nc2ccccc12)c1ccccc1`, the Potency result was “inactive”.

Consider `Cc1cccc(C)c1OCC(N)C(C)C` (centres undefined), for which the Potency result was “inactive”.

As for `CC(=O)O[C@H]1C[C@@H]2CC[C@@H]3[C@H](CC[C@@]4(C)[C@H]3C[C@H]([N+]3(C)CCCCC3)[C@@H]4OC(C)=O)[C@@]2(C)C[C@@H]1[N+]1(C)CCCCC1`, the Potency result is “inactive”.

Take `COc1cc(/C=C(\C#N)C(=O)c2ccc(O)c(O)c2)cc(I)c1O`: the Potency result is “inactive”.

Regarding `CN1Cc2sccc2C(c2ccc(O)c(O)c2)C1` (centres undefined), the Potency result is “inactive”.

A further experiment can be described thus: qHTS assay to identify small molecule antagonists of the estrogen related receptor (ERR) signaling pathway (AID 1224819; also: nearly all actives have a fitted effect of over 50% in size; also: potency is read from the fitted curve at half-maximal effect). The settings on record: ERR reporter cell line, luciferase inhibition; series mostly up to 46.1 µM. The gist of the method: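 Seed ERR cells 2,000/well; rest 6 h at 37 C/5% CO2; pin compounds in DMSO; incubate 18 h at 37 C; add One-Glo; wait 30 min at room temperature; measure luminescence.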
Turning to `CN1C2CCC1CC(OC(c1ccccc1)c1ccccc1)C2` (centres undefined), the Potency entry was “inactive”.

Turning to `NS(=O)(=O)c1ccc(-n2nc(C(F)(F)F)cc2-c2ccc(Cl)cc2)cc1`, the Potency entry was “inactive”.

Turning to `NCCCNCCCCNCCCN`, the Potency result is “inactive”.

As for `N[C@H](C(=O)O)c1cc(O)cc(O)c1`, the Potency result is “inactive”.

As for `N[C@@H](Cn1ccc(=O)c(O)c1)C(=O)O`, the Potency result is “inactive”.

Turning to `COc1cc(OC)c(/C=C2/C(=O)Nc3ccccc32)c(OC)c1`, the Potency is 11 µM (active).

Consider `O=C(c1ccc2c(c1)OCCO2)N1CCCCC1`, for which the Potency entry was “inactive”.

Consider `CNC(=O)c1cc2c(cn1)[nH]c1ccccc12`, for which the Potency entry is “inactive”.

Take `CN1CCc2ccccc2Cc2[nH]c3ccccc3c2CC1`: the Potency entry is “inactive”.

As to `C[C@H](NC(=O)/C(C#N)=C/c1ccc(O)c(O)c1)c1ccccc1`, the Potency result is “inactive”.

As to `Oc1cc2c(cc1O)C(c1ccccc1)CNCC2` (centres undefined), the Potency result was “inactive”.

`COc1cc(N)c(Cl)cc1C(=O)OCCN1CCCCC1`: the Potency entry was “inactive”.

`Oc1ccc(-c2nc(-c3ccc(F)cc3)c(-c3ccncc3)[nH]2)cc1`: the Potency was 11.4 µM (active).

Consider `C[C@](Cc1ccc(O)c(O)c1)(NN)C(=O)O`, for which the Potency result is “inactive”.

Consider `CSc1ccccc1N1CCN(CCCCCC(=O)NC2CCCc3ccccc32)CC1` (centres undefined), for which the Potency is 16.2 µM (active).

On to `NCCCC(=O)O`, for which the Potency result is “inactive”.

`COc1ccc(Br)cc1S(=O)(=O)NC(=O)/C=C/c1ccccc1Cc1ccc2ccccc2c1`: the Potency result is “inactive”.

Consider `O=c1[nH]c2ccccc2c2ccccc12`, for which the Potency entry was “inactive”.

Regarding `Oc1ccc2ccccc2c1SSc1c(O)ccc2ccccc12`, the Potency was 20.3 µM (active).

Turning to `CSc1nc(N)c2ncn([C@@H]3O[C@H](COP(=O)(O)OP(=O)(O)O)C(O)[C@H]3O)c2n1` (some centres undefined), the Potency result is “inactive”.

For `CN(C)CCCC1(c2ccc(F)cc2)OCc2cc(C#N)ccc21` (centres undefined), the Potency entry was “inactive”.

For `O=C1NC(=O)/C(=C/c2ccc3nccnc3c2)S1`, the Potency result is “inactive”.

For `[Li+]`, the Potency entry is “inactive”.

As to `O=C(O)C1CCCNC1` (centres undefined), the Potency result was “inactive”.

For the compound `COC(=O)C(N)Cc1ccc(Cl)cc1` (centres undefined), the Potency entry was “inactive”.

Regarding `CC[C@H]1OC(=O)[C@H](C)[C@@H](O[C@H]2C[C@@](C)(OC)[C@@H](O)[C@H](C)O2)[C@H](C)[C@@H](O[C@@H]2O[C@H](C)C[C@H](NC)[C@H]2O)[C@](C)(O)C[C@@H](C)CN(C)[C@H](C)[C@@H](O)[C@]1(C)O`, the Potency result was “inactive”.

As to `Cn1cnc2c(NCc3ccccc3)nc(NCCO)nc21`, the Potency result was “inactive”.

On to `N[C@H](CCCP(=O)(O)O)C(=O)O`, for which the Potency entry is “inactive”.

Regarding `CN(CCCOc1ccc(Cc2ccccc2)cc1)CCC(=O)O`, the Potency result is “inactive”.

As to `O=Nc1ccc2oc(=O)ccc2c1`, the Potency result was “inactive”.

Regarding `CC(=O)O[C@H]1Cc2ccccc2N(C(N)=O)c2ccccc21`, the Potency result is “inactive”.

Take `CC1CNCCN1S(=O)(=O)c1cccc2cnccc12` (centres undefined): the Potency entry is “inactive”.

In the case of `NC(N)=NC(N)=Nc1ccccc1`, the Potency result is “inactive”.

In the case of `CN1[C@@H](CC(=O)c2ccccc2)CCC[C@H]1C[C@H](O)c1ccccc1`, the Potency entry is “inactive”.

On to `COc1ccc(NC(=O)/C=C/c2ccc(Cl)cc2)cc1`, for which the Potency entry is “inactive”.

On to `CC[C@H](NC(=O)c1c(C)c(-c2ccccc2)nc2ccccc12)c1ccccc1`, for which the Potency is 22 µM (active).

As for `Cc1cccc(C)c1OCC(N)C(C)C` (centres undefined), the Potency result is “inactive”.

Take `CC(=O)O[C@H]1C[C@@H]2CC[C@@H]3[C@H](CC[C@@]4(C)[C@H]3C[C@H]([N+]3(C)CCCCC3)[C@@H]4OC(C)=O)[C@@]2(C)C[C@@H]1[N+]1(C)CCCCC1`: the Potency entry is “inactive”.

As for `COc1cc(/C=C(\C#N)C(=O)c2ccc(O)c(O)c2)cc(I)c1O`, the Potency result is “inactive”.

For `CN1Cc2sccc2C(c2ccc(O)c(O)c2)C1` (centres undefined), the Potency result is “inactive”.
